# Columns and labels:
# [1] = biological target: Serine/threonine-protein kinase MARK2 (Homo sapiens) (UniProt Q7KZI7); conditions: at 1 µM
# [2] = biological target: PAS domain-containing serine/threonine-protein kinase (Homo sapiens) (UniProt Q96RG2); conditions: at 0.1 µM
# [3] = biological target: PAS domain-containing serine/threonine-protein kinase (Homo sapiens) (UniProt Q96RG2); conditions: at 1 µM
# [4] = biological target: Phosphorylase b kinase gamma catalytic chain, skeletal muscle/heart isoform (Homo sapiens) (UniProt Q16816); conditions: at 0.1 µM
# [5] = biological target: Phosphorylase b kinase gamma catalytic chain, skeletal muscle/heart isoform (Homo sapiens) (UniProt Q16816); conditions: at 1 µM
# [6] = biological target: T1, Phosphorylase b kinase gamma catalytic chain, liver/testis isoform (Homo sapiens) (UniProt P15735); conditions: at 0.1 µM
# T1 sequence (whole entry): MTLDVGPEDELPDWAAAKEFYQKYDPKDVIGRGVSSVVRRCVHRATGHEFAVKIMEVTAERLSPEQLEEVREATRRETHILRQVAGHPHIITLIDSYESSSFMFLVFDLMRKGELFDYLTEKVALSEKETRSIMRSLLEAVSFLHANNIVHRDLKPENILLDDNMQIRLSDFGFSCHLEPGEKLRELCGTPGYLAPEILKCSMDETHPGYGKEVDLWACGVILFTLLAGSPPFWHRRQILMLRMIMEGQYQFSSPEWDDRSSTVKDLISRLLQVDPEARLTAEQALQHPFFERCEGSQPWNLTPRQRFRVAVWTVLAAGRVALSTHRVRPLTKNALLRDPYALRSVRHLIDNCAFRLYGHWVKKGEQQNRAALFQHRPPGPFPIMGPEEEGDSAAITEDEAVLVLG
# [7] = biological target: T1, Phosphorylase b kinase gamma catalytic chain, liver/testis isoform (Homo sapiens); conditions: at 1 µM
# [8] = biological target: Serine/threonine-protein kinase pim-1 (Homo sapiens) (UniProt P11309); conditions: at 0.1 µM
# [9] = biological target: Serine/threonine-protein kinase pim-1 (Homo sapiens) (UniProt P11309); conditions: at 1 µM
# [10] = biological target: Serine/threonine-protein kinase pim-2 (Homo sapiens) (UniProt Q9P1W9); conditions: at 0.1 µM;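 note: reported value is the mean percent inhibition of PIM2, measured in the GSK PKIS kinase inhibitor set screen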
# Chain of Serine/threonine-protein kinase pim-2 (Homo sapiens) (Q9P1W9 whole entry, looked up): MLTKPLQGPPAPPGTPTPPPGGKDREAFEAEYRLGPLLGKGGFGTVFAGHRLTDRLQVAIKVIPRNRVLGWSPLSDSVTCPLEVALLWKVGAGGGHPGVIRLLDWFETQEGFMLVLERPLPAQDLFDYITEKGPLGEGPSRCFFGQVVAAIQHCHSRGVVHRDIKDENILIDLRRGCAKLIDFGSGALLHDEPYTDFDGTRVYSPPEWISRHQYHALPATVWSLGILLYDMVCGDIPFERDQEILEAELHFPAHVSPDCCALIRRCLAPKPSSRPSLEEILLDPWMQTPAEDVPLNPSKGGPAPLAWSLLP
# Chain of Phosphorylase b kinase gamma catalytic chain, skeletal muscle/heart isoform (Homo sapiens) (Q16816 whole entry, looked up, canonical isoform): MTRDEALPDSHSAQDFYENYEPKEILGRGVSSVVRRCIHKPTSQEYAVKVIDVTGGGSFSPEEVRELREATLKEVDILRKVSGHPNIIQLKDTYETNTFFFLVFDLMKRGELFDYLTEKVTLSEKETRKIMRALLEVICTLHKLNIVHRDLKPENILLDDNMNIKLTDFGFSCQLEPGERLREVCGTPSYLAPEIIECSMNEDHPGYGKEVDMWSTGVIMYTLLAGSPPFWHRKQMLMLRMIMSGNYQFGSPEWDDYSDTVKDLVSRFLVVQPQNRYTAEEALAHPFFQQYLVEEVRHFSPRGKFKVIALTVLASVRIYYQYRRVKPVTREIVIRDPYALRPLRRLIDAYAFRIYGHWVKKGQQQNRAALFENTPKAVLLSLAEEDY
# Chain of Serine/threonine-protein kinase MARK2 (Homo sapiens) (Q7KZI7 whole entry, the tested form may be a part): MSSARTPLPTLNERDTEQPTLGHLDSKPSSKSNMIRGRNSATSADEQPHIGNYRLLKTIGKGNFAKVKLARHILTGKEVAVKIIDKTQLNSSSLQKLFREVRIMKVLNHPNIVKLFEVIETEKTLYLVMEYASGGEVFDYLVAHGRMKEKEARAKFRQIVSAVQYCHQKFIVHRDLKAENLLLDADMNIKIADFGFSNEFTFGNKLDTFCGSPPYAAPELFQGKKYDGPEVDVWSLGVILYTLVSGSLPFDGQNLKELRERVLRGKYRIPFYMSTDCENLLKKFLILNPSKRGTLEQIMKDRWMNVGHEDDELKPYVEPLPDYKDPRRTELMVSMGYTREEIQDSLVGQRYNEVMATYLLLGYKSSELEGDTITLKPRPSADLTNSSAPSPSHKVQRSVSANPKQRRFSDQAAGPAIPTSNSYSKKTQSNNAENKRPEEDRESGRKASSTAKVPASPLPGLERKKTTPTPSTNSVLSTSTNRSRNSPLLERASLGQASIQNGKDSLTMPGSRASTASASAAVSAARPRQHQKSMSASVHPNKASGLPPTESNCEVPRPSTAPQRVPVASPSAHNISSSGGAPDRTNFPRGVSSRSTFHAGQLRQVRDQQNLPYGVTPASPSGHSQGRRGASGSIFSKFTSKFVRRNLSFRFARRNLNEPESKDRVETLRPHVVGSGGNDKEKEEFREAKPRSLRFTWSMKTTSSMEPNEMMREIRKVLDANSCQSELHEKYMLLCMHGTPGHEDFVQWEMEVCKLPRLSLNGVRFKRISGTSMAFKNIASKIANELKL
# Chain of PAS domain-containing serine/threonine-protein kinase (Homo sapiens) (Q96RG2 whole entry, the tested form may be a part, canonical isoform): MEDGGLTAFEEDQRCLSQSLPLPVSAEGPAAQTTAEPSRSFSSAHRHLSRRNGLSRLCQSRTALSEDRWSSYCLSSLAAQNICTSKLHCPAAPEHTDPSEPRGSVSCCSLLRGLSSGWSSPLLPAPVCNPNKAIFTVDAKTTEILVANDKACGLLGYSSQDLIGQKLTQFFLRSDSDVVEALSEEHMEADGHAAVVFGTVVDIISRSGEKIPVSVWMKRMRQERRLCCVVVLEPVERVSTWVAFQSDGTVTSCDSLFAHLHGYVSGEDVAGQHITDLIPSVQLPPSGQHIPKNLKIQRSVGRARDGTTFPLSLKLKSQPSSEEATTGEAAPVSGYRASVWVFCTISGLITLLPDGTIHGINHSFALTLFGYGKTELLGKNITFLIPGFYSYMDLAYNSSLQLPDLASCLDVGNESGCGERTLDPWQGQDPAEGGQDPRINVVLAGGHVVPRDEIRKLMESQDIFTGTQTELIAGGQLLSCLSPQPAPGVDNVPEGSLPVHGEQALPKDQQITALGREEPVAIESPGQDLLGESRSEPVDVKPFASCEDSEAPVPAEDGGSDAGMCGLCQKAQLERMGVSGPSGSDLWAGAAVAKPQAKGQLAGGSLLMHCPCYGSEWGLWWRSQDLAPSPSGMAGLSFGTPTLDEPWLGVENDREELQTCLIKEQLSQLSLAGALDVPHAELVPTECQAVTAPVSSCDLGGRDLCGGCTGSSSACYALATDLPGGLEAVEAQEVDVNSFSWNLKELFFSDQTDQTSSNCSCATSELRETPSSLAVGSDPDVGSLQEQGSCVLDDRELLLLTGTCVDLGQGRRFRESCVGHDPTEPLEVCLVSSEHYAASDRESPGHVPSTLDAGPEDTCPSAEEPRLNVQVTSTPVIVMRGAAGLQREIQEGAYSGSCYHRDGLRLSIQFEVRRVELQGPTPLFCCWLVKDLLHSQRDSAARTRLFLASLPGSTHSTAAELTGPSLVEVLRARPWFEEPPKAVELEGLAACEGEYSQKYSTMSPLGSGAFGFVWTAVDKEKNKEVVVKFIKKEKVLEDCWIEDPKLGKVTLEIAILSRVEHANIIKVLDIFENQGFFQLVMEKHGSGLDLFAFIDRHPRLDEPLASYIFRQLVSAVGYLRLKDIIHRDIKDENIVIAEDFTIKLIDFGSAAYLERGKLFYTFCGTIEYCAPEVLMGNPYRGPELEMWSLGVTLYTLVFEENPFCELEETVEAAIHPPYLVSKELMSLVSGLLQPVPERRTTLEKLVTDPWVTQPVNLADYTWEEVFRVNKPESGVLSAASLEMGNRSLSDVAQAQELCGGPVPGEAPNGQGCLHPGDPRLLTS
# Chain of Serine/threonine-protein kinase pim-1 (Homo sapiens) (P11309 whole entry, looked up): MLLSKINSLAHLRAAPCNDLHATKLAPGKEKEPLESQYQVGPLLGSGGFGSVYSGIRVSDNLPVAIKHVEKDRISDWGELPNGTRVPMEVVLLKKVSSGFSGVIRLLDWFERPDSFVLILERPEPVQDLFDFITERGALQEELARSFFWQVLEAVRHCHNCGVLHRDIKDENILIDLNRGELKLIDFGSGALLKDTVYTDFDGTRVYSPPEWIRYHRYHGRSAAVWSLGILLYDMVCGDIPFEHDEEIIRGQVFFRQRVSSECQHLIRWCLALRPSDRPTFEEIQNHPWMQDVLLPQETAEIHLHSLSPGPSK
SMILES,inhibition [1] [%],inhibition [2] [%],inhibition [3] [%],inhibition [4] [%],inhibition [5] [%],inhibition [6] [%],inhibition [7] [%],inhibition [8] [%],inhibition [9] [%],inhibition [10] [%]
Cc1ccc2c(-c3ccnc(Nc4ccccc4)n3)c(-c3ccc(F)cc3)nn2n1,1.15,0.46,-1.64,1.5,4.45,4.39,1.91,-0.18,-0.05,-0.3
CS(=O)(=O)CCNCc1ccc(-c2ccc3ncnc(Nc4ccc(OCc5ccccc5)c(C(F)(F)F)c4)c3c2)o1,1.46,0,0.88,7.15,6.03,5.4,5.06,-0.57,1.31,0.54
COc1ccc2c(-c3ccnc(Nc4cccc(OC(F)(F)F)c4)n3)cnn2n1,2.62,-0.05,0.2,2.28,8.92,6.32,8.34,1.24,0.36,-0.29
CNC(=O)c1cncc(/C=C/c2ccccc2Cl)c1,0.58,1.8,4.02,-1.06,2.44,1.88,5.64,0.54,0.89,0.13
CNC(=O)c1cccc(C#Cc2cncnc2Nc2ccc(OCc3cccc(F)c3)c(Cl)c2)c1,-2.06,0.44,0.79,-2.47,2.19,2.39,3.44,0.55,0.54,0.37
Cc1cccc(Nc2ncc(-c3ccccc3)o2)c1,6.99,-0.74,1.15,2.49,0.97,2.92,3.71,1.11,0.94,0.15
CN(C)CCOc1ccc(-c2nc(-c3ccncc3)c(-c3ccc4c(c3)CC/C4=N\O)[nH]2)cc1,0.92,-0.26,0.36,1.18,7.7,3.65,5.28,1.13,1.48,-0.23
[O-][S+]1CCN(Cc2ccc(-c3ccc4ncnc(Nc5ccc(OCc6cccc(F)c6)c(Cl)c5)c4c3)o2)CC1,2.61,0.34,0.46,5.93,8.77,7.01,6.77,0.76,2.24,0.73
CCCN(CCS(C)(=O)=O)Cc1ccc(-c2ccc3ncnc(Nc4ccc(OCc5cccc(F)c5)c(Cl)c4)c3c2)o1,-0.2,0.15,-0.42,1.09,2.68,1.93,1.35,0.83,0.67,-0.45
CCN(CC)S(=O)(=O)c1ccc(OC)c(Nc2ncc(-c3ccccc3)o2)c1,0.33,1.24,1.76,-0.59,12.3,2.23,2.3,1.35,0.97,-0.31
COc1ccc2[nH]c3c4[nH]c5ccc(OC)cc5c4c4c(c3c2c1)C(=O)NC4=O,11.8,-0.49,-1.47,48.4,73.3,9.06,39.8,28.7,74.2,21.4
O=C(Nc1n[nH]c2cc(-c3ccc(F)cc3)ccc12)C1CC1,2.24,-0.52,-1.02,3.89,6.4,6.96,2.35,0.88,3.11,-0.18
Cc1cccc2c1NC(=O)/C2=N\Nc1ccc(S(N)(=O)=O)cc1,1.34,0.5,-1.79,-1.4,2.98,3.6,2.88,1.4,-0.19,0.28
N#Cc1c(NC(=O)CN2CCOCC2)sc2c1CCCC2,1.25,0.47,0.86,6,9.65,5.37,6.47,0.03,0.16,0.29
COc1cc(/C=N/Nc2ncnc3[nH]ncc23)ccc1O,17.5,-0.24,1.75,4.58,16.6,4.03,8.53,1.55,10.9,0.15
Nc1nc(-c2ccc(F)cc2)c(-c2ccc3ncccc3n2)s1,0.96,0.84,-0.64,4.41,7.81,6.3,5.79,0.35,2.38,0.17
c1cc(-c2cnn3nc(N4CCOCC4)ccc23)nc(NC2CC2)n1,7.93,0.49,-0.94,3.94,29.5,6.12,12.2,0.22,3.37,-0.29

SMILES,inhibition [1] [%],inhibition [2] [%],inhibition [3] [%],inhibition [4] [%],inhibition [5] [%],inhibition [6] [%],inhibition [7] [%],inhibition [8] [%],inhibition [9] [%],inhibition [10] [%]
CCN1CCC(CC(=O)Nc2n[nH]c3nnc(-c4cccc(F)c4F)cc23)CC1,1.15,0.77,1.59,5.02,5.09,3.86,4.27,0.56,0.7,0.39
Fc1cccc(COc2ccc(Nc3ncnc4sc(-c5ccco5)cc34)cc2Cl)c1,2.25,-0.19,0.63,5.6,5.83,4.96,5.36,-0.57,0.55,0.56
CCCN1CCC(c2ccc(Nc3nc(Nc4cc(F)ccc4C(N)=O)c4cc[nH]c4n3)c(OC)c2)CC1,41,0.01,20.7,51.3,80.7,25.7,71.7,7.64,45.3,1.98
Fc1ccc(-c2nn3ncccc3c2-c2ccnc(Nc3ccc4c(c3)OCCO4)n2)cc1,-1.26,-0.29,-3.15,4.49,6.66,4.66,0.54,0.37,1.21,0.26
COc1cc(Nc2nccc(Nc3ccc4c(C)n[nH]c4c3)n2)cc(OC)c1OC,8.17,1.32,0.33,-0.65,5.26,2.27,0.52,1.13,1.26,1.46
COc1cccc(-n2ncc3c(N/N=C/c4ccc(F)cc4)ncnc32)c1,1.76,0.08,0.35,2.66,5.43,5.34,6.87,1.15,1.15,-0.5
Cc1ccc(O)cc1Nc1ccnc2cc(-c3ccccn3)ccc12,4.34,0.71,-0.05,2.23,9.36,5.58,2.55,0.67,3.79,0.49
CCNC(=O)O[C@H]1CN[C@H](C#Cc2cc3ncnc(Nc4ccc(OCc5cccc(F)c5)c(Cl)c4)c3s2)C1,2.03,0.27,-1.53,0.81,0.44,3.66,0.88,0.78,0.26,-0.1
CCn1c(-c2nonc2N)nc2ccccc21,2.79,1.01,0.51,2.03,2.71,3.71,0.96,0.21,4.54,-0.12
CCOc1ccc2c(-c3ccnc(Nc4cccc(C(F)(F)F)c4)n3)cnn2n1,0.82,0.62,0.46,2.65,6.48,3.64,3.92,-1.05,-1.35,0.55
Fc1ccc(-c2nn3ccccc3c2-c2ccncc2)cc1,0.53,-0.17,-0.32,2.42,2.09,0.28,-0.7,-0.39,0.04,-0.3
CS(=O)(=O)CCNCc1coc(-c2ccc3ncnc(Nc4ccc(OCc5ccccc5)cc4)c3c2)c1,2.39,0.45,0.89,2.33,6.25,3.94,3.59,1.45,1.25,-0.56
CN1CCC(n2cnc(-c3ccc(F)cc3)c2-c2ccnc(Nc3ccccc3)n2)CC1,-0.33,-0.38,2.19,3.44,4.79,3.49,2.68,0.38,2.62,-0.56
COc1cccc(-c2c[nH]c3c(N/N=C/c4ccncc4)ncnc23)c1,5.48,0.94,-0.58,3.01,12.1,3.45,1.52,1.65,5.38,-0.12
COc1ccc(-c2cc(-c3c[nH]nc3-c3ccccn3)ccn2)cc1,1.63,1.23,0.75,2.63,6.04,6.55,8.39,-0.05,0.03,0.36
CCn1c(-c2nonc2N)nc2c(C#CC(C)(C)O)ncc(OC3CCNCC3)c21,62.2,-0.02,13.1,1.52,3.09,4.06,3.58,2.62,24.1,1.16

# Reference: ChEMBL document CHEMBL1961873, “Compounds: GSK PKIS; Assays: Nanosyn kinase panel” (2012)
